Reference: the supplement of paper PMC11732987, “Enantioselective OTUD7B fragment discovery through chemoproteomics screening and high-throughput optimisation” (Communications Chemistry, 2025)

How the values were obtained:
Experiment in all cases: log2 ratio of Biotin-Ahx-Ub-VS probe labelling (fragment/DMSO); higher = less target engagement (more negative = stronger competition), active = hit call of the paper (q ≤ 0.05, log2 ratio ≤ -1)
Conditions in all cases: compound concentration: 200 uM; treatment time: 3 h
USP34 = USP34 (UniProt Q70CQ2)
Sequence of USP34 (Q70CQ2 whole entry, the tested form may be a part): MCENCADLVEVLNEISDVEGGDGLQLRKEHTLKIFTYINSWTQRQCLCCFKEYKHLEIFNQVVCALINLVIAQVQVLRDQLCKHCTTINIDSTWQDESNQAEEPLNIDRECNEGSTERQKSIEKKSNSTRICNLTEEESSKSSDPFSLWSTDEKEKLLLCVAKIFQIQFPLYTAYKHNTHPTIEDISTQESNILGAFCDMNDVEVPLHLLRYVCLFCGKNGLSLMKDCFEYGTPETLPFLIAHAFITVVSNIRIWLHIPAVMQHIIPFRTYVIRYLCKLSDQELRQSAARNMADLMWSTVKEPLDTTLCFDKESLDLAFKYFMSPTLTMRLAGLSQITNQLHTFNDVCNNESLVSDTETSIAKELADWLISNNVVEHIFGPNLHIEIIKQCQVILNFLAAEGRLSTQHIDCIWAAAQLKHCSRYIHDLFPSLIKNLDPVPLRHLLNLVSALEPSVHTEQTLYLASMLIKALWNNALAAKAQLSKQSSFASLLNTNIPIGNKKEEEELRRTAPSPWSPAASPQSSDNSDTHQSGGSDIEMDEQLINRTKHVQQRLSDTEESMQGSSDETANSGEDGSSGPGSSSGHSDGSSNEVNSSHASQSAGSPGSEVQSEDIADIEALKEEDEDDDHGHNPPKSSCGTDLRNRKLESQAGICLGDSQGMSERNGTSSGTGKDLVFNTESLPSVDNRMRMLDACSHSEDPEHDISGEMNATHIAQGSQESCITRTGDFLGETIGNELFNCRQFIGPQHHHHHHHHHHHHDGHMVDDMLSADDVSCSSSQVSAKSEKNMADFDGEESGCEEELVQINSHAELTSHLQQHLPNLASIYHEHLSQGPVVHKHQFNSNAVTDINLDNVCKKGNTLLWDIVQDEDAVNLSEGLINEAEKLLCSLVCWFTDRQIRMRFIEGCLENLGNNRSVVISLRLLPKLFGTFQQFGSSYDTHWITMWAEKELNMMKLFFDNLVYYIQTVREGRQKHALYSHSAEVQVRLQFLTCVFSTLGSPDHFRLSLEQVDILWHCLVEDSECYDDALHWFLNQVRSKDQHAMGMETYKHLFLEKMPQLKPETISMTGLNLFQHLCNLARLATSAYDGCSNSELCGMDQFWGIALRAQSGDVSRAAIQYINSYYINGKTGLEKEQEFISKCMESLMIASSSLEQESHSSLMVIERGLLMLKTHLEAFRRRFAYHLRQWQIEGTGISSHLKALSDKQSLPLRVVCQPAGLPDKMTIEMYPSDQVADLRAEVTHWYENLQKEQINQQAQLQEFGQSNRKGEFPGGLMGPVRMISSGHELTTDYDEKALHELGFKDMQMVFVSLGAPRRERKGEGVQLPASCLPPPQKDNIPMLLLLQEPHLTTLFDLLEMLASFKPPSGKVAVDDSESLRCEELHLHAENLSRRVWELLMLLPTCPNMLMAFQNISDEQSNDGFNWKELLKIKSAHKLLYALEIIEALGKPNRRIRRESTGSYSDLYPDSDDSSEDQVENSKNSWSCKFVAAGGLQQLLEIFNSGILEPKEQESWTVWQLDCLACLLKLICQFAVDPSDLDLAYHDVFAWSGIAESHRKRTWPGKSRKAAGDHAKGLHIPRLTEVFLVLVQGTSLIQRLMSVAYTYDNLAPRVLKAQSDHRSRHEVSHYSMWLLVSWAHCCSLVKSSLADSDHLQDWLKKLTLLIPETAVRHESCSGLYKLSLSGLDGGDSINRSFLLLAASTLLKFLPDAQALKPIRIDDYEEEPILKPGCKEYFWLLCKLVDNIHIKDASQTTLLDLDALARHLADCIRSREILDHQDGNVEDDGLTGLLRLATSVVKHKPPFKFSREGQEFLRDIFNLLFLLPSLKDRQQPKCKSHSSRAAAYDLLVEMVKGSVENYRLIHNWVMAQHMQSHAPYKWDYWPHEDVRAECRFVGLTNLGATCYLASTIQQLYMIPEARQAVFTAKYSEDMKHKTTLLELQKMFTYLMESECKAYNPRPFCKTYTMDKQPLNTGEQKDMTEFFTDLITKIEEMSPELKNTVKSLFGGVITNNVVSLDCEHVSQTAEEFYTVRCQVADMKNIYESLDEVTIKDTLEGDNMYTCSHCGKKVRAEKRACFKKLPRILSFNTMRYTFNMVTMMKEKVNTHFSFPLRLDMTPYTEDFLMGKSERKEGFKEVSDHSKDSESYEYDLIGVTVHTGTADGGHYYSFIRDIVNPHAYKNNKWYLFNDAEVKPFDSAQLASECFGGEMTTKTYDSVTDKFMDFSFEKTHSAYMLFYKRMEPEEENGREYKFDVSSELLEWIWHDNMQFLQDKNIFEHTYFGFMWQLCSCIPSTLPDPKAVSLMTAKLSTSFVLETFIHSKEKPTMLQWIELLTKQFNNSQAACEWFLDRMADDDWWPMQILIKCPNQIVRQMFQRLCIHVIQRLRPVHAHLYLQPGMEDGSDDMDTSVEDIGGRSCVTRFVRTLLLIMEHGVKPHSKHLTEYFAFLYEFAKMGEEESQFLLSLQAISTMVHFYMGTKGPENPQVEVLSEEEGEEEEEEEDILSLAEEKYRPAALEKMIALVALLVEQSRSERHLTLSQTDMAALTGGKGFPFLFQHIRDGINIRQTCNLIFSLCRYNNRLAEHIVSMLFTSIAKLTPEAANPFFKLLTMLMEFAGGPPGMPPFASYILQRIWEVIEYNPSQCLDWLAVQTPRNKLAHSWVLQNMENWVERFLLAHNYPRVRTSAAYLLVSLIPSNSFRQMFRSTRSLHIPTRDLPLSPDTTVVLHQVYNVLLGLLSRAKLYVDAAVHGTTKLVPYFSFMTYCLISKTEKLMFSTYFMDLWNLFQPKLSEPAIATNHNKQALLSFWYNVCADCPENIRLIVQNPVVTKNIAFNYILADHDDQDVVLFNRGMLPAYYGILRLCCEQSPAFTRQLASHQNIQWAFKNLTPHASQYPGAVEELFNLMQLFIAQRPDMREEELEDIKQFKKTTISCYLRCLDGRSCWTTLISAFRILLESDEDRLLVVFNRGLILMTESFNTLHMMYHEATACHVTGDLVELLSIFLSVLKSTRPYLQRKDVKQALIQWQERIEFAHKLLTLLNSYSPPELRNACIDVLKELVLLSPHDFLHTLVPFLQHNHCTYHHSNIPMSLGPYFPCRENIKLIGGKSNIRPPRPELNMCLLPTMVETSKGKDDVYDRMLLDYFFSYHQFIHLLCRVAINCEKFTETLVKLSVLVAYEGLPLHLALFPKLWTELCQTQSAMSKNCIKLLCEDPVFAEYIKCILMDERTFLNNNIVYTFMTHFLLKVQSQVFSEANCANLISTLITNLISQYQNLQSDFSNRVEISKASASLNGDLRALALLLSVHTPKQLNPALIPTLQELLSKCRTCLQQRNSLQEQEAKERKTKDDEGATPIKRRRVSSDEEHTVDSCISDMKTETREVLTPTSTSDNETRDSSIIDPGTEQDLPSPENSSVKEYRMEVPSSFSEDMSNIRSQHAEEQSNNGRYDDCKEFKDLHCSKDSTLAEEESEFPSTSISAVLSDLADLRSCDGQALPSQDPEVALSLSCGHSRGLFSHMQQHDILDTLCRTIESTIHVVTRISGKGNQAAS
Outline: (§1)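 HEK293T lysate, 495 µg per sample in Tris/CHAPS/IGEPAL buffer with protease inhibitors, was treated in triplicate with fragment at 200 µM or vehicle for 3 h and then with Biotin-Ahx-Ub-VS at 0.5 µM final for 1 h. Labelled DUBs were NeutrAvidin-enriched, digested with LysC and trypsin, and run by diaPASEF LC-MS/MS. Spectronaut label-free quantities were global-median-normalised, and values are average log2 fragment/vehicle ratios by unpaired t-test on proteins with ≥2 unique peptides.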

USP36 = target: T1, USP36 (UniProt Q9P275)
T1 sequence (whole entry): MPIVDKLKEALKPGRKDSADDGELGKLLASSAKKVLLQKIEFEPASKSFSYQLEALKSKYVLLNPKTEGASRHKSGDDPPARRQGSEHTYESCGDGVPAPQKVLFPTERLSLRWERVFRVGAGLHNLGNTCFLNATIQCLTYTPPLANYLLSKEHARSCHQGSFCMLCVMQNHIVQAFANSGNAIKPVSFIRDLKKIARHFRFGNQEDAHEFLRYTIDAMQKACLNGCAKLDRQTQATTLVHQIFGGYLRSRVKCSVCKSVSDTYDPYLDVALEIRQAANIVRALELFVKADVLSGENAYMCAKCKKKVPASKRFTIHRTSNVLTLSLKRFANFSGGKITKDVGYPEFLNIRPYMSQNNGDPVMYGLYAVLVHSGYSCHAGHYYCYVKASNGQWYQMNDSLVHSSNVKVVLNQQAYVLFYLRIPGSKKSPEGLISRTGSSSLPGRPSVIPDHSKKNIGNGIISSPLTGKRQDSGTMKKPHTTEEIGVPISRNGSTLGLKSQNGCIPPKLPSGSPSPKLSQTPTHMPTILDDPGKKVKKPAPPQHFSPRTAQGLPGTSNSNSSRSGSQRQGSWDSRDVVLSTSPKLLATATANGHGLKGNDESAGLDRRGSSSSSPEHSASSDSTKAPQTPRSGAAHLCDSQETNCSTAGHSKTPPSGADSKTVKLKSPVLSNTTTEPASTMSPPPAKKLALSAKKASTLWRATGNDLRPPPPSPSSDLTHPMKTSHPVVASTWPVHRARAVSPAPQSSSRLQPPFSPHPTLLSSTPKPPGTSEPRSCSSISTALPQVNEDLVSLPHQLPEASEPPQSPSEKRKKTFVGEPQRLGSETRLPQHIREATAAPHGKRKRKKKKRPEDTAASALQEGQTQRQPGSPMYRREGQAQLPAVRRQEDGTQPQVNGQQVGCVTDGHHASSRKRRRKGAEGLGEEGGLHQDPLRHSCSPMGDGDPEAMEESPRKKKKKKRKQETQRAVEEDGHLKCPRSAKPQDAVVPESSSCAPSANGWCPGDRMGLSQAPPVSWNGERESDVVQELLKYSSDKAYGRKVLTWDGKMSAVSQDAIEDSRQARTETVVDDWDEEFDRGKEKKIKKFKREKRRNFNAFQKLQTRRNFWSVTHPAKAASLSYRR
Outline: as §1

USP38 = target: T2, USP38 (UniProt Q8NB14)
T2 sequence (whole entry): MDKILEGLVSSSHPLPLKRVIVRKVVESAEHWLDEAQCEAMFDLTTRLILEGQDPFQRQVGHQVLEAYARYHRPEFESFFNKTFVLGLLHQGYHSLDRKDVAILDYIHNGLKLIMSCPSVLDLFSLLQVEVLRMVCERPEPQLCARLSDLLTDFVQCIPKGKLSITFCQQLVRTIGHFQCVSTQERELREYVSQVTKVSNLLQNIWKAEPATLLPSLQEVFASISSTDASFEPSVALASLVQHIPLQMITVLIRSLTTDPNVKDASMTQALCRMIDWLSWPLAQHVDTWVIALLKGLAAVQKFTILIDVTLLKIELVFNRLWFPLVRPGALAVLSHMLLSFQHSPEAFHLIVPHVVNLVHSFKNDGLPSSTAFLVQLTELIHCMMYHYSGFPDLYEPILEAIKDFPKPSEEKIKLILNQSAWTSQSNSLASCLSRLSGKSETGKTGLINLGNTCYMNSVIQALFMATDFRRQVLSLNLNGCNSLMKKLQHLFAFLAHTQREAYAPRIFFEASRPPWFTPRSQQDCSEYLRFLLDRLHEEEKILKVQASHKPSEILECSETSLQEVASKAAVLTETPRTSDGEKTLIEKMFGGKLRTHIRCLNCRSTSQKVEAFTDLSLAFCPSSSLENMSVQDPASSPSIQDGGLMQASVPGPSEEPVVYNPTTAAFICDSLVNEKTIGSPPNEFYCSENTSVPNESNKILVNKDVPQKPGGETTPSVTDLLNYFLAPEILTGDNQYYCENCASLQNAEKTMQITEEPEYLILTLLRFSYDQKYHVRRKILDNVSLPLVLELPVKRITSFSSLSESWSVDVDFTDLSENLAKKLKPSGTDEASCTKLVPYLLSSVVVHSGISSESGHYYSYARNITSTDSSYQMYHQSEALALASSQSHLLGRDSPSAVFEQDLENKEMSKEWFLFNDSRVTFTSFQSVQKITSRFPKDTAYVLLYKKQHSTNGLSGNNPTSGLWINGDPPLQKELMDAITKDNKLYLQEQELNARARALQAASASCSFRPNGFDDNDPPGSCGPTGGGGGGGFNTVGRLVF
Outline: as §1

USP39 = target: T3, USP39 (UniProt Q53GS9)
T3 sequence (whole entry): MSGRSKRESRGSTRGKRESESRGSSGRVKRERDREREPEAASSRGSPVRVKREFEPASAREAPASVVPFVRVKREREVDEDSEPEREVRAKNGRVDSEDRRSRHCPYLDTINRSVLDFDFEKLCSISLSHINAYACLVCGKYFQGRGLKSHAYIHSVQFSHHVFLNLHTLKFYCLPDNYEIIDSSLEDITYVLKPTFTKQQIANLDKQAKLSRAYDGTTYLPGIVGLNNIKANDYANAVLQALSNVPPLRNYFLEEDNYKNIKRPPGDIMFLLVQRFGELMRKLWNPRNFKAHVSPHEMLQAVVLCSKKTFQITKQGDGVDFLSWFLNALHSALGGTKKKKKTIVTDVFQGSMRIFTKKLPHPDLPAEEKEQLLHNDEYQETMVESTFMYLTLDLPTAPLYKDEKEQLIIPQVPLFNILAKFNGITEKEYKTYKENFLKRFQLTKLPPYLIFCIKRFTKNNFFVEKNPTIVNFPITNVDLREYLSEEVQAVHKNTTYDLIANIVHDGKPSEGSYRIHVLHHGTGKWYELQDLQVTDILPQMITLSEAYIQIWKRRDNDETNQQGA
Outline: as §1

USP4 = target: T4, USP4 (UniProt Q13107)
T4 sequence (whole entry): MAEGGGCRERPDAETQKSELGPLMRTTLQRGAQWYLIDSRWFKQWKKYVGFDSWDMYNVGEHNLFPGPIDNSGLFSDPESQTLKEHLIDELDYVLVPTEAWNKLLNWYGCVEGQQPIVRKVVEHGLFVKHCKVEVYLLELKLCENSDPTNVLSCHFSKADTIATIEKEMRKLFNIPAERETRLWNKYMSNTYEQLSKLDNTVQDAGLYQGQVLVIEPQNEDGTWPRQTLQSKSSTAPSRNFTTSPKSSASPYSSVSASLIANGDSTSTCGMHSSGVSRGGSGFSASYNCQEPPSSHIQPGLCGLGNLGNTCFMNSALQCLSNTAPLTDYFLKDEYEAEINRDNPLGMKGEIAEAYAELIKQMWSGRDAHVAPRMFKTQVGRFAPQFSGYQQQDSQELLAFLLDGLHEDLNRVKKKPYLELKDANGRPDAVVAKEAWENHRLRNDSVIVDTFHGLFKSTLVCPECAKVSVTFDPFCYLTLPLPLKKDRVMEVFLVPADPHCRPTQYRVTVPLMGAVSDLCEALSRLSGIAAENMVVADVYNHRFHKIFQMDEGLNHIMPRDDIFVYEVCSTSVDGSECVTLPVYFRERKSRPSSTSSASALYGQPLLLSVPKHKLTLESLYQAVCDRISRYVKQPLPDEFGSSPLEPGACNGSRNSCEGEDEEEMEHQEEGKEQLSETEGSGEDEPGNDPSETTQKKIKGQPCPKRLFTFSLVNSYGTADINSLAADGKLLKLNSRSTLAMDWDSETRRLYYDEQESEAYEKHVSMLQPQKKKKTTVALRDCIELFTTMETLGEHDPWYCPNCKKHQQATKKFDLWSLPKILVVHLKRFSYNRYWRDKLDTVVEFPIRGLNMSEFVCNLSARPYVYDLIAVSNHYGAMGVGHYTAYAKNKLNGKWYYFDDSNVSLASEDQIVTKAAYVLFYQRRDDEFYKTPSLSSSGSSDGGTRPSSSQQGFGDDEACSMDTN
Outline: as §1

Measured: log2 ratio of Biotin-Ahx-Ub-VS probe labelling

O=C(CCl)N1CCC2(CCC(O)CC2)CC1
inactive: USP34 -0.363 | USP36 -0.0873 | USP38 0.139 | USP39 0.333 | USP4 0.123
